Measurements from PubChem BioAssay (NCATS).
Records with an inconclusive call do not appear. Activity calls are given as the source filed them. Unless noted, the call rests on the fitted dose curve; in most records, active means well fitted curve in the direction sought with a large enough effect; inconclusive means small, poorly fitted or top-dose-only effect, or another doubt; inactive means no such curve, though single readings can be large; an effect the other way counts as inactive or inconclusive.

Tests used:
[1] = tested on: Zika virus NS2B-NS3 protease (linked construct); test: Primary screen NINDS Rhodamine qHTS for Zika virus inhibitors (AID 1347160); further: nearly all actives have a fitted effect of over 55% in size
Method in brief: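 Aprotinin served as in-plate control. Conditions: 25 nM linked NS2B-NS3, pH 8.0 Tris buffer, titrated compounds, 15 min preincubation and 15 min reaction with 1.5 microM Rhod110 substrate at room temperature.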

[2] = target: Calcium and integrin-binding protein 1 (Homo sapiens) (UniProt Q99828); test: Primary qHTS for Identification of Calcium Integrin Binding Protein 1 (CIB1) Competitor (AID 1508620);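 further: GST tagged CIB1 binding a fluorescein labelled alphaIIb integrin peptide tracer; top concentration of the series differs between compounds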
Method in brief: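 Fluorescence polarization competition: CIB1-GST (1 uM final) preincubated with compound 15 min at room temperature, then FITC-labeled alphaIIb peptide (100 nM final) added for another 15 min. Polarization read at Ex 480/Em 540.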

[3] = target: Cytochrome P450 2D6 (Homo sapiens) (UniProt P10635); test: Cytochrome P450 family 2 subfamily D member 6 (CYP2D6) small molecule antagonists: luciferase biochemical (cell-free) qHTS assay (AID 1645840; active means well fitted curve in the direction sought with a large enough effect in the repeat runs; an effect the other way counts as inactive or inconclusive; further: potency means the concentration at half of the fitted maximal effect; nearly all actives have a fitted effect of over 55% in size)
Method in brief: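 P450-Glo CYP2D6 system: proluciferin substrate converted by enzyme to luciferin, read by luminescence proportional to activity. Enzyme-substrate mix with compound 10 min at room temperature, then NADPH regeneration 1 h before detection reagent.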

[4] = target: Cytochrome P450 2C9 (Homo sapiens) (UniProt P11712); test: Cytochrome P450 family 2 subfamily C member 9 (CYP2C9) small molecule antagonists: luciferase biochemical (cell-free) qHTS assay (AID 1645842; active means well fitted curve in the direction sought with a large enough effect in the repeat runs; an effect the other way counts as inactive or inconclusive; further: potency means the concentration at half of the fitted maximal effect; nearly all actives have a fitted effect of over 55% in size)
Method in brief: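 P450-Glo CYP2C9 system: proluciferin substrate with enzyme in mix containing 0.4% BSA, 10 min at room temperature, then NADPH regeneration solution added and incubated 1 h at 37C. Detection reagent stopped reaction; luminescence read after 20 min as RLU.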

[5] = Primary qHTS for inhibitors of nuclear receptor binding SET domain protein 2 (NSD2) in an isogenic RCH-ACV NSD2 p.E1099K mutant (9B) (AID 1645876); further: potency means the concentration at half of the fitted maximal effect; nearly all actives have a fitted effect of over 70% in size
[6] = Primary qHTS for inhibitors of nuclear receptor binding SET domain protein 2 (NSD2) in an RCH-ACV wild type WT cells (2C) (AID 1645877); further: potency means the concentration at half of the fitted maximal effect; nearly all actives have a fitted effect of over 70% in size
[7] = target: Glutathione peroxidase 1 (Homo sapiens) (UniProt P07203); test: Primary qHTS Assay for Inhibitors of Recombinant Selenoprotein Glutathione Peroxidase 1 (GPX1) (AID 1845191); further: nearly all actives have a fitted effect of over 65% in size
Method in brief: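 GPX1 10 nM, GR 100 nM, GSH 1 mM, NADPH 0.5 mM, CHP 0.5 mM (final). 30-min cpd preincubation, RT. Ex340/Em450 read t=0, t=15 min.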

[8] = target: Phospholipid hydroperoxide glutathione peroxidase GPX4 (Homo sapiens) (UniProt P36969); test: Primary qHTS Assay for Inhibitors of Recombinant Selenoprotein Glutathione Peroxidase 4 (GPX4) (AID 1845192); further: nearly all actives have a fitted effect of over 65% in size
Method in brief: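 qHTS, GR-coupled: GPX4 200 nM + cpd 30 min RT → GSH 1 mM, NADPH 0.5 mM, GR 100 nM → CHP 0.5 mM start; fluor 340/450 at t0 and t15 min; no-enzyme wells as control.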

[9] = target: Luciferin 4-monooxygenase (Photinus pyralis) (UniProt P08659); test: Primary firefly luciferase (FLuc) qHTS assay for identification of artifact compounds. (AID 1845220); settings: outcome: dose series up to 54.1 µM unless noted; further: nearly all actives have a fitted effect of over 60% in size
Method in brief: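 Reaction readout was CCD-imaged luminescence, taken 5 min after adding 10 nM purified firefly enzyme to compound-treated wells holding 10 uM luciferin and ATP in pH 7.6 buffer.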

[10] = Primary fluorescence-based thiol-reactive (MSTI) qHTS assay for identification of artifact compounds. (AID 1845221);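 further: thiol-reactive compounds lower the probe fluorescence signal; nearly all actives have a fitted effect of over 65% in size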
Method in brief: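 In PBS pH 7.4 with 2% DMSO, each compound met 4 uM MSTI for one hour at ambient temperature, shielded from light, before fluorescence detection.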

[11] = tested on: Nanoluciferase (engineered Oplophorus gracilirostris luciferase); test: Primary Nanoluciferase (NLuc) qHTS assay for identification of artifact compounds. (AID 1845222);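 further: NLuc secreted into diluted conditioned medium of S16 cells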
Method in brief: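 Concentration-response data were obtained by luminescence after 5 min with Nano-Glo substrate at 1:100. The enzyme was diluted S16 NLuc-expressing cell medium, preincubated with compound for 15 min at RT. Curves were fitted with a 4-parameter Hill model.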

[12] = Primary redox qHTS assay for identification of artifact compounds. (AID 1845223)
Method in brief: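 Redox-cycling detection via DTT (250 uM final) oxidation coupled to Amplex Red (25 uM)/HRP (250 mU/mL) in HBSS. 15 min preincubation plus 30 min after DTT, room temperature. Ex/Em 525/598 nm; 4-parameter Hill fit against DMSO and 10 uM DA3003.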

C33A = test: Primary qHTS to identify gynecologic anti-cancer compounds using libraries of approved drugs and bioactive compounds (AID 1345084); settings: Gynecologic cancer cell panel viability, ATPlite luminescence, 48 h; series mostly up to 57.5 µM; further: nearly all actives have a fitted effect of over 55% in size
Method in brief: (§1)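 Five-concentration response, 48 h; readout is ATP-driven luciferase luminescence.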

CAOV3 = test: as above; settings: Gynecologic cancer cell panel viability, ATPlite luminescence, 48 h; series mostly up to 57.5 µM
Method in brief: as §1

CASKI = test: as above; settings: Gynecologic cancer cell panel viability, ATPlite luminescence, 48 h; series mostly up to 57.5 µM
Method in brief: as §1

Es-2 = test: as above; settings: Gynecologic cancer cell panel viability, ATPlite luminescence, 48 h; series mostly up to 57.5 µM
Method in brief: as §1

HeLa = test: as above; settings: Gynecologic cancer cell panel viability, ATPlite luminescence, 48 h; series mostly up to 57.5 µM
Method in brief: as §1

Hek293T = test: as above; settings: Gynecologic cancer cell panel viability, ATPlite luminescence, 48 h, control line for the selectivity index; series mostly up to 57.5 µM
Method in brief: as §1

JEG-3 = test: as above; settings: Gynecologic cancer cell panel viability, ATPlite luminescence, 48 h; series mostly up to 57.5 µM
Method in brief: as §1

OV90 = test: as above; settings: Gynecologic cancer cell panel viability, ATPlite luminescence, 48 h; series mostly up to 57.5 µM
Method in brief: as §1

PA-1 = test: as above; settings: Gynecologic cancer cell panel viability, ATPlite luminescence, 48 h; series mostly up to 57.5 µM
Method in brief: as §1

Tov-21-G = test: as above; settings: Gynecologic cancer cell panel viability, ATPlite luminescence, 48 h; series mostly up to 57.5 µM
Method in brief: as §1

Tov112D = test: as above; settings: Gynecologic cancer cell panel viability, ATPlite luminescence, 48 h; series mostly up to 57.5 µM
Method in brief: as §1

[13] = P-glycoprotein substrates identified in KB-8-5-11 adenocarcinoma cell line, qHTS therapeutic library screen (AID 1346987); further: potency means the concentration at half of the fitted maximal effect; nearly all actives have a fitted effect of over 65% in size
Method in brief: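 Compounds are pinned in dose-response onto KB-8-5-11 cells (500 cells/well, colchicine-free medium) and left 72 h at 37 degree C. CellTiter-Glo luminescence then yields AC50 values.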

[14] = tested on: Zika virus NS2B-NS3 protease; test: Primary screen GU AMC qHTS for Zika virus inhibitors (AID 1347154); further: nearly all actives have a fitted effect of over 70% in size
Method in brief: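 Unlinked Zika NS2B hydrophilic domain/NS3 protease domain noncovalent complex (25 nM final) in 10 mM Tris-HCl pH 8.0, 0.01% Tween 20, with AMC peptide substrate. Fluorescence (ex 340, em 450 nm) change over 15 min, room temperature; percent inhibition fitted to 4-parameter Hill equation.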

[15] = Primary qHTS for small molecule stabilizers of the endoplasmic reticulum resident proteome: Secreted ER Calcium Modulated Protein (SERCaMP) assay (AID 1508630)
Method in brief: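 The SH-SY5Y reporter protocol was run at 3 concentrations up to 38.3 uM (primary) or 11 concentrations (follow-up): 16 h compound, 100 nM thapsigargin for 4 h, then extracellular luciferase luminescence.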

[16] = target: Nuclear receptor subfamily 1 group I member 3 (Homo sapiens) (UniProt Q14994); test: Primary qHTS for antagonist of constitutive androstane receptor (CAR) against the NCATS DSHEA and TCM libraries (AID 1794836)
Method in brief: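 HepG2 cells stably carrying hCAR and a CYP2B6 luciferase reporter (2,500 cells/well) attached for 5 h, then received compounds with 48 uM CITCO for 24 h at 37C. ONE-Glo luminescence read antagonism; CellTiter-Fluor (405/540 nm) gave viability.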

CRL-7250 = normal cell line; test: qHTS assay to identify novel small-molecules to repurpose for Merkel cell carcinoma treatment (AID 1296009); settings: MCC and control cell lines, CellTiter-Glo viability, 72 h; series mostly up to 92 µM; further: nearly all actives have a fitted effect of over 60% in size
Method in brief: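 Viability readout: ATP luminescence (CellTiter-Glo) after 72 hr drug exposure at 37 degree celsius. Dose-response format was 8 points for NPC and 11 points for MIPE; data normalized to in-plate controls.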

Measured: Potency

Sequence of Glutathione peroxidase 1 (Homo sapiens) (P07203 whole entry, looked up): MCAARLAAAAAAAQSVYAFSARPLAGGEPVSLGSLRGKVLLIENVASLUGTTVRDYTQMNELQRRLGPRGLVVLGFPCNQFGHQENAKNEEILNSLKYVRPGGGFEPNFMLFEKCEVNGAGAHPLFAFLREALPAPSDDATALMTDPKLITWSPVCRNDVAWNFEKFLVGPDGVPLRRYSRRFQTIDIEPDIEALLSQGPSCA
Sequence of Calcium and integrin-binding protein 1 (Homo sapiens) (Q99828 whole entry, looked up): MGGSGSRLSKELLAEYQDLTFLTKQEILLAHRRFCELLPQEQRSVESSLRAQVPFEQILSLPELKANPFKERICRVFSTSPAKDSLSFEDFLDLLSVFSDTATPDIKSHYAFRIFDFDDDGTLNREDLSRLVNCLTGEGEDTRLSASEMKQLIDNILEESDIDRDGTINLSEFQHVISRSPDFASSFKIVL
Sequence of Cytochrome P450 2C9 (Homo sapiens) (P11712 whole entry, looked up): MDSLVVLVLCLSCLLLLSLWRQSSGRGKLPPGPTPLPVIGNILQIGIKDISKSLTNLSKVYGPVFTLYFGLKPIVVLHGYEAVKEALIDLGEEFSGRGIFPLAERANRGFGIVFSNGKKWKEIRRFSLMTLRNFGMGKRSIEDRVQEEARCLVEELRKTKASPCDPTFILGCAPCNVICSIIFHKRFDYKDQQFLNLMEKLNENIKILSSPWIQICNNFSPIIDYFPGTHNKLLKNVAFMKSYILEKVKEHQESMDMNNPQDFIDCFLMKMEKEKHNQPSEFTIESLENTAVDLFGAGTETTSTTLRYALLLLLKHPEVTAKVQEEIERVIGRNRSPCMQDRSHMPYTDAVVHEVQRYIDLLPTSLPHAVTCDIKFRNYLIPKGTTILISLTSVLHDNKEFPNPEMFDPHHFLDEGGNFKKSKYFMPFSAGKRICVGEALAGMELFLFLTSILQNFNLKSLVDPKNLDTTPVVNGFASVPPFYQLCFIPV
Sequence of Phospholipid hydroperoxide glutathione peroxidase GPX4 (Homo sapiens) (P36969 whole entry, looked up): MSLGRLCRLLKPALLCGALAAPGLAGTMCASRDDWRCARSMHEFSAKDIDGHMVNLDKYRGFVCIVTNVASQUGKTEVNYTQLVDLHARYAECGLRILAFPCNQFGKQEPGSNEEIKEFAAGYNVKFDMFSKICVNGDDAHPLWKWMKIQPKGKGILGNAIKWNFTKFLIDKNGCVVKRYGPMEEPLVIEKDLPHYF
Sequence of Nuclear receptor subfamily 1 group I member 3 (Homo sapiens) (Q14994 whole entry, looked up): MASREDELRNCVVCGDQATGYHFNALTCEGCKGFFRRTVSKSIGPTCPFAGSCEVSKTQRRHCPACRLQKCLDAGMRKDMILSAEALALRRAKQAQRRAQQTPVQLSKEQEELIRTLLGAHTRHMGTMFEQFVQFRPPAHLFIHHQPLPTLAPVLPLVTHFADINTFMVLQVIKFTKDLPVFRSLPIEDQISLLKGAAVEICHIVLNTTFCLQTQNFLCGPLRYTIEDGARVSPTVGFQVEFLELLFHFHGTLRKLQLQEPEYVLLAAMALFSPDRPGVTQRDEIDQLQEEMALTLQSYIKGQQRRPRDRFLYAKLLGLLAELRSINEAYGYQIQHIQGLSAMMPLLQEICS
Sequence of Cytochrome P450 2D6 (Homo sapiens) (P10635 whole entry, looked up): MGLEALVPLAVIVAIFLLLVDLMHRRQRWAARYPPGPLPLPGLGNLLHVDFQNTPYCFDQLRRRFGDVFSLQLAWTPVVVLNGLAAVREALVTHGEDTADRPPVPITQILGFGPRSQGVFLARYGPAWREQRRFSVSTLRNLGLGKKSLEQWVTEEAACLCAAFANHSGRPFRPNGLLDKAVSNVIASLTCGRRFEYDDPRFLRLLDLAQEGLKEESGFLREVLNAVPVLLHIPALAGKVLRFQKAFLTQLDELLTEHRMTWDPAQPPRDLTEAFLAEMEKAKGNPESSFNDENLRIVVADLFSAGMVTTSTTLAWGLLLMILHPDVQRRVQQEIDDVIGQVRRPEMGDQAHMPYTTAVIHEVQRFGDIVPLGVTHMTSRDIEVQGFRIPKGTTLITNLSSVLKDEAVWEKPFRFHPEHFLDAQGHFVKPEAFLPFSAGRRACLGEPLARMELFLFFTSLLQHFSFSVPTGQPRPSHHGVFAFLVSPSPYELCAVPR

O=C(NCCN1CCC2(CC1)C(=O)NCN2c1cccc(F)c1)c1ccc2ccccc2c1
active: [3] 2.68 µM | [4] 12 µM | [5] 9.16 µM | [6] 9.16 µM
not listed: [13] | [14] | [15] | [16] | CRL-7250
inactive: all other assays above

O=C1NC(=O)c2c1c1c3ccccc3n3c1c1c2c2ccccc2n1C1CCC3O1
active: [13] 3.66 µM | [5] 0.517 µM | [6] 0.731 µM
inactive: [14] | [15] | [7]

CC(C)=CCC(O)/C(C)=C/CO[C@@H]1O[C@H](CO)[C@@H](O)[C@H](O)[C@H]1O (stereo partly specified)
inactive: [16] | CRL-7250
